Screening results from PubChem BioAssay.
Most compounds without a hit are left out; they make up all but 19% or so of the library.
TDP1 cell CPT: growth inhibition of DT40 Tdp1-/-;hTDP1 cells with camptothecin (screen for TDP1 inhibitors). chicken DT40 Tdp1-/-;hTDP1 cells + 20 nM CPT, ATP luminescence, 48 h. 420,000 compounds, 12% hits. AID 686979. Potency, µM (titrated, usually from 46.2 µM), for the others: top-dose activity change, negative = growth inhibition, most hits filed as inhibitors; note: potency is the fitted concentration of half-maximal effect; nearly all actives have a fitted effect of over 55% in size
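Chicken DT40 Tdp1-/- cells stably complemented with human TDP1 were seeded at 400 cells/well in medium containing 20 nM camptothecin, exposed to pin-transferred compounds, and grown at 37 °C for at least 48 hr. Viability was read as ATP luminescence.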
HT1080NT lethal: kills 2HG-producing HT-1080-NT fibrosarcoma cells; HT-1080-NT fibrosarcoma viability, CellTiter-Glo ATP luminescence, 48 h; Potency, µM (highest dose often 46.1 µM), without a hit: at the highest dose activity, negative = less viability, most hits filed as cytotoxic; 360,000 compounds, 1.6% hits;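 note: NT is the 2HG producing partner of a matched IDH1 knockdown line; potency is the fitted concentration of half-maximal effect; 0% = DMSO-treated cells and -100% = media-only wells without cells; nearly all actives have a fitted effect of over 55% in size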
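Viability by CellTiter-Glo luminescence after 48 h compound exposure at 37C of HT-1080-NT cells (750/well, RPMI, 5% FBS). % activity scaled between DMSO wells and medium-only wells, then curve-fitted and categorized by curve class.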
IL1B secr inh: inflammasome signaling inhibition, IL-1 beta readout | AID 743279 | 360,000 compounds, 4.7% hits | activity change, % at 57.5 µM | THP-1 LPS/ATP IL-1B secretion, AlphaLISA, 16 h; active compounds read low; in the data active = activity change below about -50%; inconclusive = mostly about -30% to -49%
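Secreted IL-1B measured by AlphaLISA bead assay after 16 h compound exposure of THP-1 cells; compounds (final up to 57.5 uM) added 1 h before LPS (250 ng/mL) and ATP (1.25 mM) stimulation; lower signal means less secretion.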
ELG1 repair inh: ELG1-dependent DNA repair inhibition | Potency, µM (top dose mostly 46.1 µM), for inactives: at the top dose activity change, negative = inhibition, actives largely listed as inhibitors | 330,000 compounds, 2.3% hits | HEK293T ELG1-luciferase reporter, luminescence, 16 h; DNA damage induced by 5-fluorouridine | AID 504467; note: potency is the fitted concentration of half-maximal effect; nearly all actives have a fitted effect of over 55% in size
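Quantitative HTS, concentration-response format. 2,000 cells/well co-treated with 5-fluorouridine and compound, 16 hr in 5% CO2 at 37 °C; ONE-Glo luminescence read after 30 min.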
HT1080 IDH1KD tx: toxicity to HT-1080 IDH1 knockdown cells (counter line); HT-1080 IDH1 knockdown viability, ATP luminescence, 48 h; Potency, µM (series often up to 46.1 µM), without a hit: top-dose activity, negative = toxicity, most hits filed as cytotoxic; 360,000 compounds, 2% hits; AID 686971;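 note: potency is the fitted concentration of half-maximal effect; 0% = DMSO wells and -100% = cell-free medium wells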
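HT-1080-IDH1KD cells (IDH1 knocked down), 750/well in RPMI with 5% FBS, treated with compound 48 h at 37 degrees C. Viability by CellTiter-Glo luminescence, normalised to DMSO and no-cell wells; concentration-response curves classed.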
TDP1 cell noCPT: qHTS for Inhibitors of human tyrosyl-DNA phosphodiesterase 1 (TDP1): qHTS in cells in absence of CPT. DT40 Tdp1-/- hTDP1 cells, no CPT, ATP luminescence, 48 h. Potency, µM (highest dose often 46.2 µM), without a hit: at the top dose activity change, negative = growth inhibition, usual class: inhibitors. 420,000 compounds, 15% hits; note: potency is the fitted concentration of half-maximal effect; nearly all actives have a fitted effect of over 55% in size
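Chicken DT40 Tdp1-/- cells complemented with human TDP1, screened without camptothecin (DMSO vehicle only), 400 cells/well. Compounds pin-transferred, cells incubated at 37 °C for at least 48 hr. Growth read as ATP-dependent luminescence (CellTiter-Glo, 30 min at RT).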
The depositor's hits bear a star; u = inconclusive; x = no result shown. Unless noted, calls come from the whole dose curve; as a rule, active = well fitted curve in the direction sought with a large enough effect; inconclusive = small, poorly fitted or top-dose-only effect, or another doubt; inactive = no such curve, though single readings can be large; an effect the other way counts as inactive or inconclusive. Unless noted, % is set by controls: 0 for no effect and ±100 for the full control effect.

SMILES | TDP1 cell CPT | HT1080NT lethal | IL1B secr inh | ELG1 repair inh | HT1080 IDH1KD tx | TDP1 cell noCPT
CCOC(=O)c1ccc(-c2c(-c3ccc4c(c3)OCO4)noc2C)cc1F | 16µM* | -1% | 20 | -12% | -10% | u
CCc1ccc(-c2nc3c(c(SCc4ccccc4)n2)Cc2c(CO)cnc(C)c2O3)cc1 | 0% | x | x | x | x | -17%
CC(=O)N1CCCc2cc(S(=O)(=O)CCC(=O)N3CCN(c4cccc(C)c4)C(C)C3)ccc21 (stereo not drawn) | 21µM* | -4% | 4 | 21µM* | 1% | u
Cc1ccc(NC(=O)CSc2nnc(C)n2C2CC2)cc1S(=O)(=O)N1CCOCC1 | 0% | 4% | 0 | 15% | 18% | 30%
CCc1cc2c(=O)c(-c3nc4ccccc4n3C)coc2c(CN2CCCC(C)C2)c1O (stereo not drawn) | u | -2% | -1 | -5% | -5% | 9.2µM*
O=C(CCCn1c(=S)[nH]c2cc3c(cc2c1=O)OCO3)N1CCN(c2ccc(Cl)cc2)CC1 | u | -9% | -25 | 23µM* | -17% | 18µM*
O=[N+]([O-])c1cccc2nc3ccccc3c(NCCCn3ccnc3[N+](=O)[O-])c12 | 0.15µM* | u | -102* | x | 0.082µM* | 0.18µM*
COc1cccc(CC2(CO)CCN(C(=O)NC3CCCCC3)CC2)c1 | 23µM* | 10% | 18 | u | 15% | -28%
Cc1nnc(SCC(=O)Nc2ccccc2F)n1-c1ccc(F)cc1 | 7% | 6% | 4 | 8% | 11% | 6%
COc1cccc(C(=O)c2sc(NC(C)C)nc2N)c1 | u | -24% | -107* | 21µM* | u | u
Cc1cc(NC(=O)c2ccc3sc([C@@H]4O[C@H](CO)[C@H](O)[C@H](O)[C@H]4O)nc3c2)no1 | -1% | 14% | -15 | x | -2% | -1%
Cc1ccc(S(=O)(=O)N(C)c2ccc3c(ncn3C)c2[N+](=O)[O-])cc1 | -24% | -5% | 19 | 2% | -4% | u
COCCNc1ncnc2ccc(-c3cccc(OC)c3)cc12 | u | x | x | x | x | 23µM*
CSc1nnc(-c2sc3cc(C(F)(F)F)cnc3c2-c2cccnc2)n1C | u | -9% | -8 | u | -23% | 16µM*
COc1ccc(NC(=O)N2CCCC3(CCN(S(C)(=O)=O)CC3)C2)cc1 | 3% | x | x | x | x | -11%
CC(CCCN1CCCC1)Nc1ccnc2cc(Cl)ccc12 (stereo not drawn) | u | -16% | u | x | u | 23µM*
COCC(=O)N(Cc1nc2sc(C)c(C)c2c(=O)[nH]1)C1CCCCC1 | -30% | -3% | 24 | 6% | -6% | 2%
Cc1ccc(CN2CCN(/N=C/c3sccc3C)CC2)c(C)c1 | -18% | 14% | -25 | 2% | 24% | u
NC(=S)Nc1cc(Cl)ccc1Cl | 15µM* | 12% | -1 | -8% | 8% | 13µM*
Cc1cc(SCC(=O)OCC(=O)N(CCC#N)c2ccccc2)nc2ccccc12 | -8% | 14% | 4 | 12% | 12% | -23%
Cc1ccccc1-c1cc(-n2ccnc2)ncn1 | 0% | x | x | x | x | -20%
COc1ccc(NC(=O)COc2ccc(C)nc2[N+](=O)[O-])cc1S(N)(=O)=O | 9.2µM* | -4% | -15 | 11% | 1% | u
COc1ccc(CNc2ncnc3ccc(-c4ccc(N(C)C)cc4)cc23)c(OC)c1 | 23µM* | x | x | x | x | u
CC(=O)N1N=C(c2cccc(NS(C)(=O)=O)c2)CC1c1cccs1 (stereo not drawn) | -6% | 4% | 52 | -11% | 4% | -2%
COC(=O)CN1C(c2ccccc2)=Nc2ccc(Cl)cc2C1c1ccccc1 (stereo not drawn) | -35% | 5% | -7 | u | -3% | -25%
SMILES | TDP1 cell CPT | HT1080NT lethal | IL1B secr inh | ELG1 repair inh | HT1080 IDH1KD tx | TDP1 cell noCPT
C=C1CC2C(=O)N(Cc3cc(OC)ccc3OC)C(C(=O)OCC)(C(=O)OCC)C1N2C(=O)OC(C)(C)C (stereo not drawn) | 21µM* | 2% | 0 | x | 3% | u
O=C(N/N=C/c1ccc(Cl)c([N+](=O)[O-])c1)c1ccc2nc[nH]c2c1 | 0% | 3% | -96* | 13% | 7% | -8%
C[C@H]1CN=C(Nc2ccccc2)N1CC1CCCCC1 | u | -3% | -4 | -16% | 3% | u
O=C1CCN(S(=O)(=O)c2cccs2)c2ccc(C(F)(F)F)cc2N1 | 4% | 4% | u | 12% | 4% | 5%
CCCC(=O)Nc1ccc(-c2csc(N/N=C\c3ccncc3)n2)cc1 | 10µM* | u | u | u | u | 8.2µM*
Cc1ccc(N2CCC3CC2c2cc(-c4ccc(C(F)(F)F)cc4)ccc23)cc1 (stereo not drawn) | u | 0% | 48 | x | 4% | 16µM*
CCNc1nc(N)nc(Oc2ccc(OCC(=O)OC)nn2)n1 | -1% | x | x | x | x | 0%
COC(=O)c1cnn(-c2ccc(C)c(C)c2)c1-n1cccc1 | u | 8% | 10 | x | -3% | u
CCn1cc(C(=O)NCCOC)c(=O)c2cc(S(=O)(=O)N3CCOCC3)ccc21 | 0% | x | x | x | x | 4%
CCc1ccc(C(=O)Nc2nc3ccccc3[nH]2)cc1 | 18µM* | u | 0 | u | u | 12µM*
COc1ccc(NC(=O)COc2ccccc2Cc2ccccc2)cc1S(N)(=O)=O | 21µM* | -9% | -6 | 6.5µM* | -25% | 15µM*
CO/N=C/c1ccc(N2CCN(C(=O)c3ccc(C)cc3)CC2)c([N+](=O)[O-])c1 | 18µM* | 4% | -6 | 21µM* | -11% | 15µM*
Cc1ccc(NC(=O)Nc2c[nH]c(=O)[nH]c2=O)c(Cl)c1 | -4% | x | x | x | x | 3%
COCCCN(C(C)=O)c1nc(-c2ccc(OC)cc2)cs1 | 15µM* | -29% | 26 | -20% | -22% | u
